# Experimental data: PubChem BioAssay (Tox21)
# Values joined by “and” are separate entries in the source; they are usually repeats but may differ in a detail not shown here. Identical values can stand only once. Inconclusive results are not listed. A call without a number means that no potency is given here. Some compounds were tested as several samples or in several runs, with calls that do not always agree. Active and inactive are the calls of the source. Unless noted, the call rests on the fitted dose curve; in most records, active means well fitted curve in the direction sought with a large enough effect in the repeat runs; inconclusive means weak or mixed curves; inactive means no such curve, though single readings can be large; an effect the other way counts as inactive or inconclusive.
# How the values were obtained:
# [1] = biological target: Aryl hydrocarbon receptor (Homo sapiens) (UniProt P35869); test: qHTS assay to identify small molecule that activate the aryl hydrocarbon receptor (AhR) signaling pathway (AID 743085); further: nearly all actives have a fitted effect of over 15% in size; further: potency means the concentration at half of the fitted maximal effect;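 on activation: HG2L7.5c1 human HepG2 liver cells with stably integrated DRE-driven firefly reporter; series mostly up to about 70 µM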
# Chain of Aryl hydrocarbon receptor (Homo sapiens) (P35869 whole entry, looked up): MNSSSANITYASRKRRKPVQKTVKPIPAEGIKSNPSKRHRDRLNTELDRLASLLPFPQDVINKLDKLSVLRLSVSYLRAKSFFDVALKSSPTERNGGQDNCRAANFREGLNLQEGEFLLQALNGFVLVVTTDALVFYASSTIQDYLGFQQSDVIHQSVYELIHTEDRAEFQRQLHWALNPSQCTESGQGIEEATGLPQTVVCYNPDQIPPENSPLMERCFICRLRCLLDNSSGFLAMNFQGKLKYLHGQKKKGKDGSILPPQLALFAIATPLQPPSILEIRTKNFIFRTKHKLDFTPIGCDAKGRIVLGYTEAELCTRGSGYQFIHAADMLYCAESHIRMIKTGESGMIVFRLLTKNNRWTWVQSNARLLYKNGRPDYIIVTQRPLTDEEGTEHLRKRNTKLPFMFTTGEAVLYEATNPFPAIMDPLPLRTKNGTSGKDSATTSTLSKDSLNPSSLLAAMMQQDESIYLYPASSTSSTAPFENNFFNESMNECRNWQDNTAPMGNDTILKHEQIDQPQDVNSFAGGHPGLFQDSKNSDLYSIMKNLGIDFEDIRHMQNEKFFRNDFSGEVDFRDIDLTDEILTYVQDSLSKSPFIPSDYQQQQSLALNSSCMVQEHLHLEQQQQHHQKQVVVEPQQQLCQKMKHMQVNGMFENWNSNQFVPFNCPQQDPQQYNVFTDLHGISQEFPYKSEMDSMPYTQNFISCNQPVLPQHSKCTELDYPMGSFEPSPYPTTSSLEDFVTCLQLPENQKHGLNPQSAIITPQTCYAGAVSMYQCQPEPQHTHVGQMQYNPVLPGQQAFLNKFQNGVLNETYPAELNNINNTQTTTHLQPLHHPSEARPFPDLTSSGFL
# Summary of the method: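 Reporter assay in engineered HepG2 line HG2L7.5c1, whose plasmid carries twenty dioxin responsive elements upstream of firefly luciferase. Treatment lasted 24 h at 37C; ONE-Glo luminescence gauged induction.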
# [2] = qHTS assay to identify small molecule that activate the aryl hydrocarbon receptor (AhR) signaling pathway - cell viability counter screen (AID 743086); further: nearly all actives have a fitted effect of over 45% in size; further: potency means the concentration at half of the fitted maximal effect
# Summary of the method: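 Cytotoxicity counter screen: CellTiter-Fluor signal (30 min, 37 C) in 4000 HepG2 cells/well carrying the DRE-luciferase reporter, following 24 h compound exposure at 37 C.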
# [3] = biological target: Peroxisome proliferator-activated receptor gamma (Homo sapiens) (UniProt P37231); test: qHTS assay to identify small molecule agonists of the peroxisome proliferator-activated receptor gamma (PPARg) signaling pathway (AID 743094; active means well fitted activation curve with a large enough effect in the signal ratio in the repeat runs, not every such curve was filed as active; the % refers to the signal ratio)
# Chain of Peroxisome proliferator-activated receptor gamma (Homo sapiens) (P37231 whole entry, looked up): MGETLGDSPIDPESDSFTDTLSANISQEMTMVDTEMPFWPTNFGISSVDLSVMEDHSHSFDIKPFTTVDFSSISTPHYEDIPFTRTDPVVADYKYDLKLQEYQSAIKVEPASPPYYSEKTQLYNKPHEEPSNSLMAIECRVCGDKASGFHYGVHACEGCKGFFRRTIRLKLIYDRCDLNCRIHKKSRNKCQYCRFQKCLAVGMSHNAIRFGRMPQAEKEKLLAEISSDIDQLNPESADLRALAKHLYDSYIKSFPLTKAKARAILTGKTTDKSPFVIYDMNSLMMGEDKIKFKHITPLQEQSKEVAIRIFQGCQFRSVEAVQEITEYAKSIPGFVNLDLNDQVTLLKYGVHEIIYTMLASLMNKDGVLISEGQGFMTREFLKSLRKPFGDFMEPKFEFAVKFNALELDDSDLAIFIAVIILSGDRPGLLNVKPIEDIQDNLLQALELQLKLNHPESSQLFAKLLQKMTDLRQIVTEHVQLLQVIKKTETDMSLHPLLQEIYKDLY
# Summary of the method: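 Fluorescence-based beta-lactamase readout in HEK293H PPARg UAS-bla cells after 17 h compound exposure (37C) and 1 h B/G FRET substrate incubation at room temperature.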
# [4] = qHTS assay to identify small molecule antagonists of the peroxisome proliferator-activated receptor gamma (PPARg) signaling pathway - cell viability counter screen (AID 743194); further: nearly all actives have a fitted effect of over 55% in size; further: potency means the concentration at half of the fitted maximal effect
# Summary of the method: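 Viability was measured as CellTiter-Glo luminescence in GeneBLAzer PPARg UAS-bla HEK293H cells. These cells had been exposed 17 h at 37 C to compounds together with rosiglitazone at 50 nM final, with the beta-lactamase readout taken in the same wells.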
# [5] = qHTS assay for small molecule agonists of the antioxidant response element (ARE) signaling pathway - cell viability counter screen (AID 743203; calls by dose curve; further: nearly all actives have a fitted effect of over 55% in size; further: potency means the concentration at half of the fitted maximal effect)
# Summary of the method: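 Parallel cytotoxicity read-out for the ARE-bla screen: HepG2 reporter cells, 16 hrs with compounds, then CellTiter-Glo luminescence.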
# [6] = qHTS assay for small molecule activators of the heat shock response signaling pathway - cell viability counter screen (AID 743209); further: nearly all actives have a fitted effect of over 50% in size; further: potency means the concentration at half of the fitted maximal effect
# Summary of the method: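 To flag cytotoxic compounds, HSE-bla HeLa cells plated at 1500 cells/well were dosed for 5 h at 37 C, followed by the reporter FRET read and then CellTiter-Glo, with luminescence recorded 30 min after reagent addition.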
# [7] = qHTS assay to identify small molecule agonists of the peroxisome proliferator-activated receptor delta (PPARd) signaling pathway - cell viability counter screen (AID 743211); further: nearly all actives have a fitted effect of over 55% in size; further: potency means the concentration at half of the fitted maximal effect
# Summary of the method: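 Multiplexed format: after the 2 h room-temperature LiveBLAzer B/G FRET step, CellTiter-Glo was added to the same wells. Luminescence after 30 min gave cell viability; compound exposure was 17 h at 37C.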
# [8] = qHTS assay to identify small molecule agonists of the farnesoid-X-receptor (FXR) signaling pathway - cell viability counter screen (AID 743218); further: nearly all actives have a fitted effect of over 45% in size; further: potency means the concentration at half of the fitted maximal effect
# Summary of the method: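 Same-well cytotoxicity check on FXR-UAS-bla HEK 293T cells: 5 h attachment, 16 h compound at 37 C, CellTiter-Glo luminescence read at room temperature after 30 min.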
# [9] = biological target: Bile acid receptor (Homo sapiens) (UniProt Q96RI1); test: qHTS assay to identify small molecule agonists of the farnesoid-X-receptor (FXR) signaling pathway (AID 743220; active means well fitted activation curve with a large enough effect in the signal ratio in the repeat runs, not every such curve was filed as active; the % refers to the signal ratio)
# Chain of Bile acid receptor (Homo sapiens) (Q96RI1 whole entry, looked up): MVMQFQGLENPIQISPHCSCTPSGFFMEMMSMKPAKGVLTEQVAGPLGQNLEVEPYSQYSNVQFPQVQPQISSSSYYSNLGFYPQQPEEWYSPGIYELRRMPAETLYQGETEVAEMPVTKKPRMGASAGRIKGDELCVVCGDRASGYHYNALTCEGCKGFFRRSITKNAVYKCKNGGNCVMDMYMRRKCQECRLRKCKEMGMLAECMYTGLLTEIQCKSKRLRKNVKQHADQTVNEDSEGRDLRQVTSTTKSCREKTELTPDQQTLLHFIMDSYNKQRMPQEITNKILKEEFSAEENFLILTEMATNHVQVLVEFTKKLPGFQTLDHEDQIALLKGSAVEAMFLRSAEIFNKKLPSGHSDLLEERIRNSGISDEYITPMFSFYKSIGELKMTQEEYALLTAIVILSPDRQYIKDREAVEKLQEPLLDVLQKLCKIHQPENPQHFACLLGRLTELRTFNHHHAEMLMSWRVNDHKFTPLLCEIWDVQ
# Summary of the method: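 FXR-UAS-bla HEK 293T cells carrying a UAS-driven beta-lactamase reporter were plated for 5 h at 37C/5% CO2, then exposed to DMSO-dissolved Tox21 10K compounds for 16 h at 37C. A LiveBLAzer B/G FRET substrate was loaded for 2 h at room temperature before fluorescence reading.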
# [10] = biological target: Vitamin D3 receptor (Homo sapiens) (UniProt P11473); test: qHTS assay to identify small molecule agonists of the vitamin D receptor (VDR) signaling pathway (AID 743222; calls by dose curve)
# Chain of Vitamin D3 receptor (Homo sapiens) (P11473 whole entry, looked up): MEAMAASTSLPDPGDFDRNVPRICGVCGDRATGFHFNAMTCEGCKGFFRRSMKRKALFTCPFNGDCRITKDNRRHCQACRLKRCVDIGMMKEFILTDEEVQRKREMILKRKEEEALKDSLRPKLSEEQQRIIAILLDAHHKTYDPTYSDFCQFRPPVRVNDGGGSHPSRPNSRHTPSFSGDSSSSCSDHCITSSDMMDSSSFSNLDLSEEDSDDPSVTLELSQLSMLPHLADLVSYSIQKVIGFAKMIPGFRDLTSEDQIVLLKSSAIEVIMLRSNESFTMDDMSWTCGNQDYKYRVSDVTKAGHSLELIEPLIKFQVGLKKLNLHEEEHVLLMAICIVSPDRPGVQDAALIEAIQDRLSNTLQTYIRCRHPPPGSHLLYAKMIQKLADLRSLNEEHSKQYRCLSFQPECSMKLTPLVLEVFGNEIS
# Summary of the method: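 Using LiveBLAzer B/G FRET detection, agonism was scored in VDR-bla cells exposed overnight (16 h, 37C) to DMSO-dissolved compounds; substrate incubation was 2 h at room temperature.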
# [11] = biological target: Vitamin D3 receptor (Homo sapiens) (UniProt P11473); test: qHTS assay to identify small molecule antagonists of the vitamin D receptor (VDR) signaling pathway (AID 743223; active means well fitted inhibition curve with a large enough effect in the signal ratio in the repeat runs, not every such curve was filed as active; the % refers to the signal ratio)
# Summary of the method: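 After VDR-bla cells are plated and left 4 h at 37C, DMSO-dissolved compounds and 3 nM (final) calcitriol agonist are added. Incubation continues 16 h at 37C; FRET beta-lactamase substrate then develops 2 h at room temperature.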
# [12] = qHTS assay to identify small molecule agonists of the vitamin D receptor (VDR) signaling pathway - cell viability counter screen (AID 743224); further: nearly all actives have a fitted effect of over 50% in size; further: potency means the concentration at half of the fitted maximal effect
# Summary of the method: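 Counter screen for cytotoxicity: VDR-bla cells at 2,000 cells/well, 16 h compound exposure, then CellTiter-Glo luminescence after the beta-lactamase measurement.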
# [13] = qHTS assay for small molecule activators of the heat shock response signaling pathway (AID 743210; active means well fitted activation curve with a large enough effect in the signal ratio in the repeat runs, with a control signal flat, not every such curve was filed as active; the % refers to the signal ratio;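 further: HeLa cells with beta-lactamase reporter driven by heat shock elements; series mostly up to about 63 µM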)
# Summary of the method: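 Fluorescence from a cleaved B/G FRET substrate (2.5 h, room temp) reports HSE-driven beta-lactamase in HeLa cells treated 5 h at 37 C with DMSO-dissolved compounds.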
# [14] = biological target: Peroxisome proliferator-activated receptor delta (Homo sapiens) (UniProt Q03181); test: qHTS assay to identify small molecule agonists of the peroxisome proliferator-activated receptor delta (PPARd) signaling pathway (AID 743212; calls by dose curve;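 further: HEK293H cells with PPARd UAS beta-lactamase reporter GeneBLAzer system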)
# Chain of Peroxisome proliferator-activated receptor delta (Homo sapiens) (Q03181 whole entry, looked up): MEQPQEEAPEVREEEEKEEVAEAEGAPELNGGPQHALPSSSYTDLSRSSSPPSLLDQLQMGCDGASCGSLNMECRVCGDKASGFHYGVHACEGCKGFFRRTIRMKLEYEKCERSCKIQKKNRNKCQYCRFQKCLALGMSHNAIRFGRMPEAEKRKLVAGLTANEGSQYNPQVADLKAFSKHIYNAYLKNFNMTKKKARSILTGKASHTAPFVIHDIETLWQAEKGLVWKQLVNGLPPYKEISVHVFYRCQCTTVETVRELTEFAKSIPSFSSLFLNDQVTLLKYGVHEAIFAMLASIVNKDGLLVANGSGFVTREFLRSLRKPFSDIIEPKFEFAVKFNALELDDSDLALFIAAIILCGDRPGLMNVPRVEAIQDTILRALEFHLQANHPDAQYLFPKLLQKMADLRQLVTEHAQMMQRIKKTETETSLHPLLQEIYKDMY
# Summary of the method: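 Steps: seed PPARd-bla HEK293H cells; incubate 5 h, 37 C, 5% CO2; add compounds in DMSO; incubate, 37 C; add LiveBLAzer B/G FRET substrate; hold 2 h at room temperature; measure fluorescence.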
# [15] = qHTS assay to identify small molecule antagonists of the peroxisome proliferator-activated receptor delta (PPARd) signaling pathway - cell viability counter screen (AID 743213); further: nearly all actives have a fitted effect of over 50% in size; further: potency means the concentration at half of the fitted maximal effect
# Summary of the method: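 In this counter screen, HEK293H cells carrying a UAS-beta-lactamase reporter are co-treated with test compounds and 300 nM L165041 (final) for 17 h at 37 C; cell viability is quantified by CellTiter-Glo luminescence.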
# [16] = biological target: Peroxisome proliferator-activated receptor delta (Homo sapiens) (UniProt Q03181); test: qHTS assay to identify small molecule antagonists of the peroxisome proliferator-activated receptor delta (PPARd) signaling pathway (AID 743215; active means well fitted inhibition curve with a large enough effect in the signal ratio in the repeat runs, not every such curve was filed as active; the % refers to the signal ratio;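 further: cells stimulated with agonist L165041 at 300 nM final during compound exposure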; further: potency means the concentration at half of the fitted maximal effect)
# Summary of the method: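 Screen format: qHTS, antagonist mode. HEK293H PPARd-bla cells received compound and 300 nM L165041 (final), 17 h, 37 C. Beta-lactamase detected via FRET substrate fluorescence, 2 h, room temperature.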
# [17] = biological target: Bile acid receptor (Homo sapiens) (UniProt Q96RI1); test: qHTS assay to identify small molecule antagonists of the farnesoid-X-receptor (FXR) signaling pathway (AID 743217; active means well fitted inhibition curve with a large enough effect in the signal ratio in the repeat runs, not every such curve was filed as active; the % refers to the signal ratio)
# Summary of the method: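 Quantitative HTS, beta-lactamase reporter format: FXR-UAS-bla HEK 293T cells co-treated 16 h at 37 °C with compounds and 50 uM final chenodeoxycholic acid, then read by B/G FRET fluorescence.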
# [18] = qHTS assay to identify small molecule antagonists of the farnesoid-X-receptor (FXR) signaling pathway - cell viability counter screen (AID 743221; active means well fitted cell-killing curve with a large enough effect in the repeat runs, not every such curve was filed as active; further: nearly all actives have a fitted effect of over 50% in size; further: potency means the concentration at half of the fitted maximal effect)
# Summary of the method: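 CellTiter-Glo, 30 min RT, luminescence; same wells as the LiveBLAzer FRET read. Cells: FXR-UAS-bla HEK 293T. Treatment: compound with chenodeoxycholic acid 50 uM final, 16 h at 37 C.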
# [19] = qHTS assay for small molecule agonists of the antioxidant response element (ARE) signaling pathway (AID 743202; active means well fitted activation curve with a large enough effect in the signal ratio in the repeat runs, not every such curve was filed as active; the % refers to the signal ratio; further: potency means the concentration at half of the fitted maximal effect)
# Summary of the method: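 Beta-lactamase reporter activity, read as fluorescence intensity, reflects ARE/Nrf2 pathway induction in HepG2 cells after 16 h compound exposure at 37 C; substrate loading was 2 h at room temperature.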
# [20] = biological target: Peroxisome proliferator-activated receptor gamma (Homo sapiens) (UniProt P37231); test: qHTS assay to identify small molecule antagonists of the peroxisome proliferator-activated receptor gamma (PPARg) signaling pathway (AID 743191; calls by dose curve; further: nearly all actives have a fitted effect of over 30% in size; further: potency means the concentration at half of the fitted maximal effect)
# Summary of the method: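 Beta-lactamase reporter under UAS control in HEK293H PPARg-bla cells; compound treatment 17 h at 37C. Read-out: fluorescence intensity after 1 h room-temperature incubation with LiveBLAzer B/G FRET substrate.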
SMILES,Potency [1],Potency [2],Potency [3],Potency [4],Potency [5],Potency [6],Potency [7],Potency [8],Potency [9],Potency [10],Potency [11],Potency [12],Potency [13],Potency [14],Potency [15],Potency [16],Potency [17],Potency [18],Potency [19],Potency [20]
CCCCCCCCCCCCCCCS(=O)(=O)Oc1ccccc1,inactive,inactive,inactive,inactive,inactive,inactive,inactive,inactive,inactive,inactive,inactive,inactive,,,,,,,,
CO[Si](CCCNc1ccccc1)(OC)OC,inactive,inactive,inactive,inactive,,inactive,inactive,inactive,inactive,inactive,,inactive,inactive,inactive,inactive,inactive,inactive,inactive,,
C[C@]12CCC(=O)C=C1CC[C@@H]1[C@@H]2[C@@H](O)C[C@@]2(C)[C@H]1CC[C@]2(O)C(=O)COC(=O)CCC(=O)O,inactive,inactive,inactive,inactive,inactive,inactive,inactive,inactive,inactive,inactive,inactive,inactive,,,inactive,,inactive,inactive,inactive,
NNc1nc(-c2ccccc2)cs1,9.97 µM (active),inactive,inactive,inactive,inactive,inactive,,2.52 µM (active),,,,,,,,inactive,,,,0.504 µM (active)
O=C(O)c1c(Cl)cccc1Cl,inactive,inactive,inactive,inactive,inactive,,inactive,inactive,inactive,,,inactive,inactive,inactive,inactive,inactive,inactive,inactive,inactive,inactive
Oc1ccc2cc(SSc3ccc4cc(O)ccc4c3)ccc2c1,inactive,inactive,inactive,,inactive,,,,inactive,,,inactive,,inactive,,17.4 µM (active),inactive,inactive,,13.8 µM (active)
CC(C)(C)CC(C)(C)c1ccc(OCCOCC[N+](C)(C)Cc2ccccc2)cc1,inactive,inactive and 61.1 µM (active),inactive,19.5 µM (active) and 29.8 µM (active),21.7 µM (active) and 29.8 µM (active),34.6 µM (active),21.9 µM (active) and 21.1 µM (active),48.9 µM (active),inactive,,,38.9 µM (active) and 26.6 µM (active),,,17.4 µM (active),,inactive,43.6 µM (active) and 26.6 µM (active),,
CCCC(C)c1ccccc1O (centres undefined),inactive,inactive,inactive,inactive,inactive,inactive,inactive,inactive,inactive,inactive,inactive,inactive,inactive,inactive,inactive,inactive,inactive,inactive,inactive,inactive
c1ccc(CSCc2ccccc2)cc1,inactive,inactive,inactive,inactive,inactive,inactive,inactive,inactive,,inactive,,inactive,inactive,inactive,inactive,inactive,,inactive,,inactive
NC(=O)NS(=O)(=O)c1ccc(N)cc1,inactive,inactive,inactive,inactive,inactive,inactive,,inactive,,,,,inactive,,inactive,,,inactive,inactive,inactive
CCOC(=O)O[C@]1(C(=O)OCCl)CC[C@H]2[C@@H]3CCC4=CC(=O)C=C[C@]4(C)[C@H]3[C@@H](O)C[C@@]21C,inactive,inactive,inactive,inactive,inactive,inactive,inactive,inactive,,,,inactive,inactive,,inactive,,inactive,inactive,10.6 µM (active),
Cc1onc(-c2c(Cl)cccc2Cl)c1C(=O)N[C@@H]1C(=O)N2[C@@H]1SC(C)(C)[C@@H]2C(=O)O,inactive,inactive,inactive,,inactive,inactive,inactive,inactive,,inactive,,inactive,,,inactive,,,inactive,,inactive
CN(C)[C@@H]1C(=O)C(C(N)=O)=C(O)[C@@]2(O)C(=O)C3=C(O)c4c(O)ccc(Cl)c4[C@@H](O)[C@H]3C[C@@H]12,inactive,inactive,inactive,inactive,inactive,inactive,inactive,inactive,,,,inactive,inactive,,inactive,,,inactive,,
CNC(=O)c1ccccc1,inactive,inactive,inactive,inactive,inactive,inactive,,inactive,inactive,inactive,inactive,inactive,inactive,inactive,,inactive,inactive,inactive,,
O=c1[nH]cnc2nc[nH]c12,inactive,inactive,inactive,inactive,inactive,inactive,inactive,inactive,inactive,,,,inactive,,,,inactive,inactive,inactive,
